Screen size: about 53,000 sequences; about 3,700 (7%) were called active.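 Rule for the calls: active = gene knockdowns whose robust z-score for IL-1 alpha signal is at least 2 or at most -2, so actives lie on both sides; inactive = the rest.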 Shown is part of a subset that was picked to be rich in actives.
assay: Components of the Cytosolic LPS Sensing Pathway: Gene Identification via Genome-wide siRNA Screen; settings: RAW264.7 macrophages, IL-1a HTRF, actives lie on both sides, screened at 100 nM (by protocol), cells primed 5 h with Pam3CSK4 first;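 note: robust z of the log signal after scaling to non-targeting control siRNA wells of the plate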
How it was run: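 IL-1a HTRF of supernatants after 24 hour LipidA transfection of Pam3CSK4-primed (5 hours) RAW264.7 cells, 48h post-siRNA transfection (100 nM). Scores: percent of plate negative-control median, then log-based robust z-score.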

| Sequence | z-score |
| --- | --- |
| CCACAAGUUCACUAAGGAGTT against Six3 | 0.193 (inactive) |
| GGGAACAGCAUGAAGGAAGTT against Krt78 | 0.688 (inactive) |
| CGAGGAUGCUUUUUAAAAATT against Inip | -0.0653 (inactive) |
| GCAGUACGAAAUGGUAUACTT against Chd6 | -1.7 (inactive) |
| GGAACCAAUCAGUUGGUUATT against Taf7 | 0.395 (inactive) |
| GGAACAUUUUGGAAAAGACTT against 1300017J02Rik | -0.0855 (inactive) |
| UGAAGGCAAAUCACUCUUUTT against Olfr181 | -0.042 (inactive) |
| GGUGCAAUCGUGUUGAGCUTT against Dap3 | 1.06 (inactive) |
| GUUAUCAGGAAGGAAAGCCTT against Sdhaf4 | 0.248 (inactive) |
| CCUGAAUUACAGGGACCAGTT against Znrd1 | 3.49 (active) |
| GGAUGACUACAAAUGCAAATT against E230015B07Rik | -0.155 (inactive) |
| GGAAUAUGACUACAUGAAATT against Calu | -0.0124 (inactive) |
| GGGAAAUUUACAGAAAGUGTT against Igtp | 0.956 (inactive) |
| GCAACGCAGUACUCUACCCTT against Tns2 | 0.557 (inactive) |
| GGAAGUCAAGCAUAUUGCCTT against Sntb2 | 3.04 (active) |
| CCGAUUUUUACUUUUAGCUTT against Slc16a7 | 1.86 (inactive) |
| GGAACGAGUUUUGAAAAAATT against Creb3l3 | 0.073 (inactive) |
| GGCUAUUGUGGAGAAGAUCTT against Cblif | -2.07 (active) |
| CUUGGUGGAUGAAAGAUUCTT against Tdpoz2 | -0.776 (inactive) |
| GCAUCAUCACCACCAUCACTT against Pou3f3 | -0.598 (inactive) |
| GGCCAAAGUCGAAUCAUAUTT against Prmt2 | -0.252 (inactive) |
| GGAAAACAAACCACAGCCATT against Tpbpa | -2.66 (active) |

| Sequence | z-score |
| --- | --- |
| GCUCUGCUGUGUUAUAUGGTT against C330011M18Rik | 0.144 (inactive) |
| GGACAGUGGAAGGAAUCCATT against 2310033P09Rik | -2.91 (active) |
| GGACAACCGAAGUUUUAAUTT against E130308A19Rik | 0.0435 (inactive) |
| GGAGUGGACUCACGUCUAATT against Med23 | 0.717 (inactive) |
| GGAUUUAGGCUACUUUUUCTT against Art4 | -0.387 (inactive) |
| GGAGGAGACUCAGCAGAUUTT against Gzmn | 2.29 (active) |
| CCAAAUCCCAGAGUUAUUUTT against Htr2c | 0.361 (inactive) |
| GCUAUGAAGAAAAAUCGGATT against Mettl21e | 0.362 (inactive) |
| GGACAACAGCAAAACAUCUTT against Atoh1 | -0.757 (inactive) |
| GCCUCCUAUCCUGGGAAGATT against Prss3 | 2.54 (active) |
| CCUCAUUCAAGAAACCUCATT against Comtd1 | -1.13 (inactive) |
| GGCCGAGUACAAACGUGGATT against Atg9a | 2.77 (active) |
| GGACAACUCAGAUUGGACUTT against Adprhl2 | -1.22 (inactive) |
| GGAGUUGUUACUCUAUUUUTT against Pkd2l2 | -0.426 (inactive) |
| GGUCUGUGAAAUGAAAAAUTT against Brix1 | -0.473 (inactive) |
| GGAAGCCUAGUUUUUUUAATT against Csnk2a1 | 2.89 (active) |
| GGCAAGAAGUGUGAUGAACTT against Kansl3 | -2.81 (active) |
| GGAGAAGGCAACUUCUGUUTT against Zfp641 | 0.19 (inactive) |
| CCAGCUAUACGAAGACUUCTT against Hdhd3 | 0.0525 (inactive) |
| GGAUGAACCAAGCUACUGCTT against Gba2 | -0.541 (inactive) |
| GGAAUCUAGAAGAAUCAUUTT against Gnao1 | -0.42 (inactive) |
| GGCAGAGACCACUAAUACCTT against Tmem131l | -0.881 (inactive) |

| Sequence | z-score |
| --- | --- |
| GGCUUUUUGCUUCACUACUTT against Slco4c1 | 1.06 (inactive) |
| GCCGGAAGAUAAGGCUCAUTT against Gap43 | -2.2 (active) |
| GGAAGAGCUGGACUUCUUCTT against Hoxb2 | 1.71 (inactive) |
| GGACCUCCACCGUUACUACTT against Sgsh | 0.367 (inactive) |
| GGGUAGAAAAGUGCAAUUUTT against Has2 | 0.0317 (inactive) |
| CCUAUACACCCAUUUUUAATT against Arl2bp | 0.163 (inactive) |
| CCUAUGCAUCAGACCUUUGTT against Nedd9 | 2.7 (active) |
| GGCCUCCAAUAAAGCUCAGTT against Ttc28 | -2.07 (active) |
| GGAAGGUCAAGUCUUUUCUTT against Tesk1 | 1.46 (inactive) |
| GGCAAUACGUGAAGAAAAATT against Baz1a | -0.493 (inactive) |
| GCUGGUAACAGAAUUUCUUTT against Aox2 | 0.515 (inactive) |
| GGAUACGAUCCAGUGUGCCTT against Lyzl4 | 1.04 (inactive) |
| GCUACACCCGCAUGACAAATT against Trit1 | 2.43 (active) |
| GGUUUUUCUAAGAGAACGGTT against Rnft1 | -0.558 (inactive) |
| GGAGUAUCGUUUAUUCAUUTT against Slc2a2 | 0.161 (inactive) |
| GGACUUGAACAACUUACAATT against Plcb1 | 2.37 (active) |
| GGCCUUUGCAUGCAAUAGUTT against Zfp119b | 0.0596 (inactive) |
| GGAGAACAAGGCAAAAGAATT against Mindy4 | -0.945 (inactive) |
| GCCUCUGAAAGUGUAAUUATT against Ccdc103 | 0.184 (inactive) |
| GGUUUCCAGUUAUCUUAAUTT against Glipr1l2 | 1.46 (inactive) |
| GGAUUGCUGUAAAAUACAATT against Cdkn2aipnl | 2.16 (active) |
| GGACCGCGUUCAAGAAGAATT against Cyp2c37 | 2.17 (active) |

| Sequence | z-score |
| --- | --- |
| GGACCUGCUCUUGGUCAUUTT against Fam118a | 0.461 (inactive) |
| GGUCCUUAACCGCUAUGCATT against Esrp2 | 0.294 (inactive) |
| CCUAUGAGGAGGUACUAAATT against Itih1 | -0.0512 (inactive) |
| GCUUUAUUAACCCAUCAAATT against Wdr78 | -0.136 (inactive) |
| GGGUGUGCUUCAUAUCAAATT against 2210407C18Rik | 0.812 (inactive) |
| CGGAUACCGUAGUUUGGUGTT against Lipe | 1.51 (inactive) |
| CCUGCUACAAGUAUCUCAATT against Fdft1 | 2.85 (active) |
| CGGUGAAAGACUUCAGUAUTT against Ppfibp1 | 0.578 (inactive) |
| GCAACACACUGCUUCCUGGTT against Tmem19 | -1.38 (inactive) |
| GGUCACGUCAGCAAAGCAATT against B930095G15Rik | -2.73 (active) |
| GGAAAGUUCCCAUGUUCUCTT against Mgat4f | 1.33 (inactive) |
| GACAAGGCUUCAUAAAAAGTT against Qrich1 | -0.312 (inactive) |
| GGAGCUGCUUGCUCAAAGATT against Tmem65 | 0.61 (inactive) |
| GCCAUAAGAUGCUACAGUGTT against Tubb6 | 1.53 (inactive) |
| GGGACAACCUGGAUGACAUTT against Coq6 | -0.0644 (inactive) |
| CCGUUUACGGCCACUAACUTT against Phkg2 | 3.68 (active) |
| GCCUUUUCCCGUCUGGAGATT against Glis1 | 0.122 (inactive) |
| GCUAAACUUAAGUCCAUCATT against Supt7l | -0.592 (inactive) |
| GCCAAUUUGAAUGGGAUGUTT against Magohb | -2.25 (active) |
| GGCCUACCUGGUUGAGAAATT against Spam1 | 1.44 (inactive) |
| GGAAGACUUGUUCAACUGGTT against Grwd1 | -0.88 (inactive) |
| GGAUUCUGAAAUCAGUGCUTT against Capn8 | 1.52 (inactive) |

| Sequence | z-score |
| --- | --- |
| GCCAUGACUAUGUUUUCCGTT against St6galnac1 | -0.578 (inactive) |
| CCCAGUUCUGUCCUACUUATT against Efcab6 | -2.79 (active) |
| CCACUAUUUAAUCUUACCGTT against Hoxc13 | 0.175 (inactive) |
| GGCAUGAAUCAGUCUAUGGTT against Olfr1308 | 0.656 (inactive) |
| CCUUUUCAAGCUAACAACATT against Gba2 | -0.0808 (inactive) |
| CGUACUUCAGCGAUUUAAATT against Exoc2 | 0.555 (inactive) |
| GGUUUCUUGCCAAGAAAUUTT against Asic5 | -0.359 (inactive) |
| GGCGUGUUGAGACAAUCCUTT against Lkaaear1 | -0.815 (inactive) |
| GGAGCUUCGUGGAUAAGAGTT against Padi3 | -1.79 (inactive) |
| GGCCAGAGACUGCCUGAUUTT against Acaa1b | 0.225 (inactive) |
| GCUUUAGUACAGGCCUCUATT against Tent4a | 0.444 (inactive) |
| GGAGAAAGCAGAGAUAAAATT against Cdk11b | -1.8 (inactive) |
| GCUACGUAAACGGAAGGCUTT against Abraxas1 | 0.272 (inactive) |
| GGUUGCUUGGAAUUAAAAGTT against Klhl1 | -1.58 (inactive) |
| CGUAGGACUGAAUCAGCUUTT against Slc13a3 | -3.04 (active) |
| GGAAAAUACAGCGCGAAUUTT against Nexn | 1.4 (inactive) |
| GCCACAGAGCUAGACUGUCTT against Wdr86 | 0.241 (inactive) |
| CCAGAGCUUAUUGAGAUGCTT against Myh4 | -0.475 (inactive) |
| CGAAGAGAUCUCACUAUAATT against Trnt1 | 1.21 (inactive) |
| GGAUUAUGGGAAUUAACUATT against Mpdz | 1.06 (inactive) |

— PubChem BioAssay AID1508600 (Functional Genomics Laboratory (NCATS/FGL), 2020)
